Consider 39 compounds from the supplement of paper PMC12669032.

A number with no mark means an inactive call.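 Rule for the calls: active = AUC reduced over 20% with Padj below 0.05 in at least 2 of 3 replicates; inactive = otherwise.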

The first assay concerns Bacteroides clarus. The assay can be described thus: growth AUC relative to DMSO control (median of replicates) (fraction); higher = more growth (less inhibition), active = hit call of the paper. Particulars: 20 µM; 24 h. The essentials:
(§1)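 In round-bottom 96-well plates sealed with pierced gas-permeable seals, gut bacterial monocultures in mGAM were grown anaerobically at 37 °C from OD600 0.05 with 20 µM compound (1% DMSO). OD600 readings were taken hourly for 24 h, and the minimum OD was set to 0. Area under the growth curve was then normalised to the plate median of solvent-only wells, or to row and column medians on the industrial chemical plate. The value given is the median of three biological replicates grown on separate days.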
Regarding `CCC(C)(c1ccc(O)cc1)c1ccc(O)cc1`, the “growth AUC” value was 0.925.

For `C[n+]1ccc(-c2cc[n+](C)cc2)cc1.O.[Cl-].[Cl-]`, the “growth AUC” value was 1.

As for `C=CCC1=C(C)C(OC(=O)C2C(C=C(C)C)C2(C)C)CC1=O` (mixture of isomers), the “growth AUC” value was 1.04.

For the compound `CCOP(=S)(OCC)SCS(=O)CC` (stereo not drawn), the “growth AUC” value was 0.994.

As for `CC1=C(C(=O)Nc2ccccc2)SCCO1`, the “growth AUC” value was 1.

In the case of `CC(C)Nc1nc(Cl)nc(NC(C)C)n1`, the “growth AUC” value was 0.989.

As to `CNC(=O)Oc1cc(C)cc(C(C)C)c1`, the “growth AUC” value was 0.982.

Regarding `C=CCN(CC=C)C(=O)C(Cl)Cl`, the “growth AUC” value was 1.

Consider `CCS(=O)Cc1ccccc1OC(=O)NC` (stereo not drawn), for which the “growth AUC” value is 0.986.

`CNC1=C(c2cccc(C(F)(F)F)c2)C(=O)C(c2ccccc2)O1` (stereo not drawn): the “growth AUC” value was 0.953.

Take `CC/C(=N\OC/C=C/Cl)C1=C(O)CC(C2CCOCC2)CC1=O` (stereo not drawn): the “growth AUC” value is 1.03.

On to `CC(COc1ccc(Oc2ccccc2)cc1)Oc1ccccn1` (stereo not drawn), for which the “growth AUC” value was 0.98.

Turning to `COCCOC(=O)C(C#N)(C(=O)c1ccccc1C(F)(F)F)c1ccc(C(C)(C)C)cc1` (stereo not drawn), the “growth AUC” value is 0.965.

Regarding `O=c1oc2ccccc2c(O)c1C1CC(c2ccc(OCc3ccc(C(F)(F)F)cc3)cc2)Cc2ccccc21` (mixture of isomers), the “growth AUC” value is 0.548 (active).

As to `CN(C)C1CSSSC1.O=C(O)C(=O)O`, the “growth AUC” value was 0.974.

For the compound `OC(c1ccc(Cl)cc1)(c1ccc(Cl)cc1)C(Cl)(Cl)Cl`, the “growth AUC” value is 0.409 (active).

As for `Cc1cc(C2CC2)nc(Nc2ccccc2)n1`, the “growth AUC” value was 0.939.

With `CCC(CC)Nc1c([N+](=O)[O-])cc(C)c(C)c1[N+](=O)[O-]`, the “growth AUC” value is 0.942.

For `CCCSC(=O)N(CCC)CCC`, the “growth AUC” value is 0.957.

For `C[C@@H](Oc1ccc(Cl)cc1Cl)C(=O)O`, the “growth AUC” value was 1.

As for `CCOP(=S)(OCC)Oc1cc(-c2ccccc2)on1`, the “growth AUC” value is 0.984.

On to `O=C(O)c1cc(Cl)ccc1Cl`, for which the “growth AUC” value was 0.989.

As to `OCC(O)CCl` (stereo not drawn), the “growth AUC” value was 0.998.

For `Cc1ccc2nc3sc(=O)sc3nc2c1`, the “growth AUC” value was 1.01.

With `CC(Cl)(Cl)C(=O)O`, the “growth AUC” value was 1.02.

Take `CCNc1nc(NC(C)C(C)C)nc(SC)n1` (stereo not drawn): the “growth AUC” value was 0.962.

In the case of `CCCCCCCC(=O)Oc1c(I)cc(C#N)cc1I`, the “growth AUC” value is 0.864.

As to `COP(=S)(OC)Oc1cc(Cl)c(Br)cc1Cl`, the “growth AUC” value was 0.966.

Turning to `C=CCN=C=S`, the “growth AUC” value is 0.993.

On to `COC(=O)c1ccccc1S(=O)(=O)NC(=O)Nc1nc(C)cc(C)n1`, for which the “growth AUC” value is 0.988.

Take `CNC(=O)O/N=C(\SC)C(=O)N(C)C`: the “growth AUC” value was 0.967.

Take `CC(Cc1ccc(C(C)(C)C)cc1)CN1CCCCC1` (stereo not drawn): the “growth AUC” value is 0.951.

On to `CC1=NNC(=O)N(/N=C/c2cccnc2)C1`, for which the “growth AUC” value is 0.98.

With `c1ccc(-c2ccccc2)cc1`, the “growth AUC” value was 1.03.

As to `CN1CSC(=S)N(C)C1`, the “growth AUC” value is 0.939.

As to `COC(=O)NC(=S)Nc1ccccc1NC(=S)NC(=O)OC`, the “growth AUC” value is 0.985.

As for `C=CC1(C)OC(=O)N(c2cc(Cl)cc(Cl)c2)C1=O` (stereo not drawn), the “growth AUC” value is 0.958.

As to `ClC1=C(Cl)C2(Cl)C3C4C=CC(C4)C3C1(Cl)C2(Cl)Cl` (stereo not drawn), the “growth AUC” value is 0.987.

Regarding `CC(C)OP(=O)(OC(C)C)SCc1ccccc1`, the “growth AUC” value is 0.99.

The subject of a further assay is Bacteroides dorei. The assay is described as above. Particulars: 20 µM; 24 h. In a few lines: as §1
As to `CCC(C)(c1ccc(O)cc1)c1ccc(O)cc1`, the “growth AUC” value was 0.967.

`C[n+]1ccc(-c2cc[n+](C)cc2)cc1.O.[Cl-].[Cl-]`: the “growth AUC” value is 0.996.

`C=CCC1=C(C)C(OC(=O)C2C(C=C(C)C)C2(C)C)CC1=O` (mixture of isomers): the “growth AUC” value is 0.962.

`CCOP(=S)(OCC)SCS(=O)CC` (stereo not drawn): the “growth AUC” value was 1.01.

Take `CC1=C(C(=O)Nc2ccccc2)SCCO1`: the “growth AUC” value is 0.982.

Regarding `CC(C)Nc1nc(Cl)nc(NC(C)C)n1`, the “growth AUC” value was 0.965.

For `CNC(=O)Oc1cc(C)cc(C(C)C)c1`, the “growth AUC” value is 0.973.

On to `C=CCN(CC=C)C(=O)C(Cl)Cl`, for which the “growth AUC” value was 1.01.

As for `CCS(=O)Cc1ccccc1OC(=O)NC` (stereo not drawn), the “growth AUC” value is 0.943.

In the case of `CNC1=C(c2cccc(C(F)(F)F)c2)C(=O)C(c2ccccc2)O1` (stereo not drawn), the “growth AUC” value was 1.01.

Turning to `CC/C(=N\OC/C=C/Cl)C1=C(O)CC(C2CCOCC2)CC1=O` (stereo not drawn), the “growth AUC” value was 1.

Regarding `CC(COc1ccc(Oc2ccccc2)cc1)Oc1ccccn1` (stereo not drawn), the “growth AUC” value is 1.01.

For `COCCOC(=O)C(C#N)(C(=O)c1ccccc1C(F)(F)F)c1ccc(C(C)(C)C)cc1` (stereo not drawn), the “growth AUC” value is 0.927.

As for `O=c1oc2ccccc2c(O)c1C1CC(c2ccc(OCc3ccc(C(F)(F)F)cc3)cc2)Cc2ccccc21` (mixture of isomers), the “growth AUC” value was 1.02.

Consider `CN(C)C1CSSSC1.O=C(O)C(=O)O`, for which the “growth AUC” value is 1.17.

On to `OC(c1ccc(Cl)cc1)(c1ccc(Cl)cc1)C(Cl)(Cl)Cl`, for which the “growth AUC” value was 0.954.

Regarding `Cc1cc(C2CC2)nc(Nc2ccccc2)n1`, the “growth AUC” value was 0.916.

For the compound `CCC(CC)Nc1c([N+](=O)[O-])cc(C)c(C)c1[N+](=O)[O-]`, the “growth AUC” value was 0.91.

With `CCCSC(=O)N(CCC)CCC`, the “growth AUC” value is 1.02.

For `C[C@@H](Oc1ccc(Cl)cc1Cl)C(=O)O`, the “growth AUC” value was 0.925.

Turning to `CCOP(=S)(OCC)Oc1cc(-c2ccccc2)on1`, the “growth AUC” value is 0.861.

In the case of `O=C(O)c1cc(Cl)ccc1Cl`, the “growth AUC” value is 0.961.

In the case of `OCC(O)CCl` (stereo not drawn), the “growth AUC” value is 1.01.

Consider `Cc1ccc2nc3sc(=O)sc3nc2c1`, for which the “growth AUC” value is 0.985.

Turning to `CC(Cl)(Cl)C(=O)O`, the “growth AUC” value was 1.02.

As to `CCNc1nc(NC(C)C(C)C)nc(SC)n1` (stereo not drawn), the “growth AUC” value is 1.

As for `CCCCCCCC(=O)Oc1c(I)cc(C#N)cc1I`, the “growth AUC” value is 0.962.

In the case of `COP(=S)(OC)Oc1cc(Cl)c(Br)cc1Cl`, the “growth AUC” value was 0.995.

On to `C=CCN=C=S`, for which the “growth AUC” value was 1.01.

Consider `COC(=O)c1ccccc1S(=O)(=O)NC(=O)Nc1nc(C)cc(C)n1`, for which the “growth AUC” value was 0.968.

With `CNC(=O)O/N=C(\SC)C(=O)N(C)C`, the “growth AUC” value is 1.05.

In the case of `CC(Cc1ccc(C(C)(C)C)cc1)CN1CCCCC1` (stereo not drawn), the “growth AUC” value is 1.01.

For `CC1=NNC(=O)N(/N=C/c2cccnc2)C1`, the “growth AUC” value was 1.04.

For `c1ccc(-c2ccccc2)cc1`, the “growth AUC” value was 0.967.

In the case of `CN1CSC(=S)N(C)C1`, the “growth AUC” value is 1.03.

In the case of `COC(=O)NC(=S)Nc1ccccc1NC(=S)NC(=O)OC`, the “growth AUC” value is 1.01.

As for `C=CC1(C)OC(=O)N(c2cc(Cl)cc(Cl)c2)C1=O` (stereo not drawn), the “growth AUC” value was 1.

For `ClC1=C(Cl)C2(Cl)C3C4C=CC(C4)C3C1(Cl)C2(Cl)Cl` (stereo not drawn), the “growth AUC” value is 1.01.

Turning to `CC(C)OP(=O)(OC(C)C)SCc1ccccc1`, the “growth AUC” value was 0.981.
